We go through 39 sequences from the supplement of paper PMC10338343.

± gives the standard deviation. A value given as a limit tells only on which side of the number the result lay.

The test has as its system MILI (PIWIL2) piRISC loaded with piRNA #1 (26 nt). Nature of the test: pre-steady-state target cleavage rate (min^-1); guide: piRNA #1 5'p-UGAGGUAGUAGGUUGUAUAGUAUCCA; MIWI and MILI are mouse PIWI proteins and EfPiwi is from a freshwater sponge; tags in brackets are library labels; higher = faster piRNA-guided slicing of the target. As to conditions: auxiliary factor: 500 nM mouse GTSF1. The gist of the method: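 The pre-steady-state cleavage rate was obtained by Cleave-'n-Seq with a burst-and-steady-state fit. A transcribed, DNA-blocked target RNA library (0.1 nM) was mixed with 1 nM active affinity-purified piRISC carrying one synthetic guide, with or without 500 nM GTSF1 partner protein, in HEPES–potassium acetate buffer at 33 °C for 0–8 or 0–960 min. Uncleaved targets were sequenced and normalised to depth and to weakly complementary targets, with three trials pooled and k3 capped at 0.0001 min^-1.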
Turning to GGAGACCUAUCUAUACAACCUACUUCGUCA, the “pre-steady-state target cleavage rate” value is 0.0271 ± 0.0057.
For GGAGAGGAUUCUUUACAACCUACUACCUCA, the “pre-steady-state target cleavage rate” value was determined as 0.167 ± 0.013.
As for GGAGACCUAUGUACACAACCUACUACCUCA, the figure is 0.0498 ± 0.0086; as for GGAGACCUAACUAUACAACCUACAAGCUCA, 0.0191 ± 0.011.
Then GGAGACCUAUGAAUACAACCUACUACCUAA, with 0.00505 ± 0.0032.
As for GGAGAGGAUACUAAAGAACCUACUACCUCA, the figure is 0.179 ± 0.0099; as for GGAGAGGAUUCUAUACAACCUACUACCACA, 0.113 ± 0.011; as for GGAGACCAUACUAUUCAACCAACUACCUCA, 0.00316 ± 0.0029.
In the case of GGAGACCUAUGAUUACAACCUACUCCCUCA, the “pre-steady-state target cleavage rate” value was determined as 0.00393 ± 0.0029.
As to GGAGACCUUACUAUACAACCUACAACCACA, the “pre-steady-state target cleavage rate” value worked out at 0.0494 ± 0.013.
Then GGAGUGCAUACUAUAGAACCUACUACCUCA, with 0.177 ± 0.013.
For the sequence GGAGAGGAUAGUAUUCAACCUACUACCUCA, the “pre-steady-state target cleavage rate” value stood at 0.0731 ± 0.011.
As for GGAGUGGAUUACUAUACAACCUACUACCUCA, the figure is 0.154 ± 0.0078.
Take “GGAGACCUUACUAUACAACCUACUACCUCU [g2:g22:cont:t1U]”: the “pre-steady-state target cleavage rate” value came to 0.177 ± 0.017.
As for GGAGACCUAUGUAUACAAGCUACUAGCUCA, the figure is 0.0122 ± 0.0045; as for GGAGACCUAUGAUAACAACCUUCUACCUCA, 0.0024 ± 0.0021; as for GGAGACCAAACUAUACAACCUACAACCUCA, 0.12 ± 0.035.
Consider GGAGACCUAUGUGUACAACCUACUACCUCA, for which the “pre-steady-state target cleavage rate” value was 0.0178 ± 0.0035.
As for GGAGACCUAUGUUUACAACCUACAACCUCA, the figure is 0.0131 ± 0.0031; as for GGAGACCUAUCUAUACUACCUACUAGCUCA, 0.0698 ± 0.014; as for GGAGACCUAUGAUAUGUACCUACUACCGCA, less than 0.0001.
As for GGAGACCUAUGAUAUCAACCUACUAACCUCA, the figure is 0.00255 ± 0.0025.
As for GGAGACCUAUGUUUACAACCUACUACGUCA, the figure is 0.00415 ± 0.0018; as for GGAGACCUAUGUAUACAACGUUCUACCUCA, 0.00392 ± 0.0018.
Take GGAGUGGAUACUUUACAACCUACAACCUCA: the “pre-steady-state target cleavage rate” value worked out at 0.0647 ± 0.0091.
Take GGAGACCUAACUAUACAAGCUACUAGCUCA: the “pre-steady-state target cleavage rate” value was 0.159 ± 0.042.
Then GGAGACCUUAGUAUACAACCUAGUACCUCA, with 0.0225 ± 0.0077.
As for GGAGACCUAUGUAUUCAACCUACAACCUCA, the figure is 0.0352 ± 0.0064; as for GGAGACCUAUCUAUACAAGCUACUACCUCA, 0.193 ± 0.017.
Consider GGAGACCUAACUAUACAACCUACUUACCUCA, for which the “pre-steady-state target cleavage rate” value worked out at 0.135 ± 0.021.
As to GGAGACCUAUGAAAACAACCUACUUCCUCA, the “pre-steady-state target cleavage rate” value was found to be 0.00368 ± 0.002.
With GGAGACCUAUGUAUACAACCUACUACCCCA, the “pre-steady-state target cleavage rate” value was determined as 0.045 ± 0.011.
Then GGAGACCUAUGAAUACAACCUAAUACCUCA, with 0.00363 ± 0.0026; and GGAGAGGUUACUAUACAUCCUACUACCUCA, with 0.191 ± 0.016; and GGAGACCUAACUAUACUACCUACUACCACA, with 0.0974 ± 0.017.
As for GGAGAGGAUACUAUACUUGCUACUACCUCA, the figure is 0.0407 ± 0.0049.
Then GGAGUGGAUACAAUAGAACCUACUACCUCA, with 0.163 ± 0.009; and GGAGACCUAACUAUCAACCUACUACCUCA, with 0.0603 ± 0.014.
For GGAGACCUAUGUAUACAACGUACAACCUCA, the “pre-steady-state target cleavage rate” value is 0.00935 ± 0.0021.
